Results with a measured potency or affinity are listed apart. Active and inactive are the calls of the source.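 How the source made its calls: active means cell-killing compounds whose fitted half-effect concentration is at most twice their highest valid dose; inconclusive means flat curve with 30 to 70% signal loss, or poor fit; inactive means the rest.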
Assay: A549 lung cell viability reduction – CellTiter-Glo luminescence, cherry-pick, cytotoxicity control, dose response (AID 743484)
Details: CellTiter-Glo ATP luminescence, 72 h; series mostly up to 26 µM
For `C[C@@H]1CCCCO[C@H](CN(C)CC2CC2)[C@H](C)CN([C@@H](C)CO)C(=O)c2cc(NC(=O)Nc3cccc4ccccc34)ccc2O1`, the outcome was “inactive”.
In the case of `CCn1c(-c2cc(-c3ccc(OC(C)C)cc3)nc3ccccc23)n[nH]c1=S`, the outcome was “inactive”.
With `Cc1ccc(C)c(NC(=O)CSc2nc3nc(-c4cccs4)cc(C(F)(F)F)c3c(=O)[nH]2)c1` the outcome was “inactive”.
With `COc1cccc(C(=O)Nc2cc(C)nn2-c2ccccc2)c1OC` the outcome was “inactive”.
With `C[C@@H]1CCCCO[C@H](CN(C)C(=O)CCCN(C)C)[C@H](C)CN([C@@H](C)CO)C(=O)c2cc(NC(=O)Nc3cccc4ccccc34)ccc2O1` the outcome was “inactive”.

— PubChem BioAssay AID743484 (Broad Institute, 2014)
